In ChEMBL document CHEMBL3433997, “St. Jude Leishmania screening dataset” (2016):

How the values were obtained:
Type in all cases: functional
[1] = molecular target: Solute carrier family 2, facilitated glucose transporter member 1 (Homo sapiens) (UniProt P11166); assay: ST_JUDE_LEISH: Cytotoxicity at 2uM final concentration against transgenic Leishmania Mexicana promastigotes LmGLUT1 that are glucose transport deficient and complemented with the human glucose transporter GLUT1. Activity is measured by DNA content using SYBR green in vitro
[2] = molecular target: Hexose transporter 1 (Plasmodium falciparum) (UniProt O97467); assay: ST_JUDE_LEISH: Cytotoxicity at 2uM final concentration against transgenic Leishmania Mexicana promastigotes LmPfHT that are glucose transport deficient and complemented with the Plasmodium falciparum hexose transporter. Activity is measured by DNA content using SYBR green in vitro
[3] = molecular target: Glucose transporter (Leishmania mexicana) (UniProt O61059); assay: ST_JUDE_LEISH: Cytotoxicity at 2uM final concentration against transgenic Leishmania Mexicana promastigotes LmGT2 that are glucose transport deficient and complemented with the L. Mexicana glucose transporter 2. Activity is measured by DNA content using SYBR green in vitro

Solute carrier family 2, facilitated glucose transporter member 1 (Homo sapiens), sequence (P11166 whole entry): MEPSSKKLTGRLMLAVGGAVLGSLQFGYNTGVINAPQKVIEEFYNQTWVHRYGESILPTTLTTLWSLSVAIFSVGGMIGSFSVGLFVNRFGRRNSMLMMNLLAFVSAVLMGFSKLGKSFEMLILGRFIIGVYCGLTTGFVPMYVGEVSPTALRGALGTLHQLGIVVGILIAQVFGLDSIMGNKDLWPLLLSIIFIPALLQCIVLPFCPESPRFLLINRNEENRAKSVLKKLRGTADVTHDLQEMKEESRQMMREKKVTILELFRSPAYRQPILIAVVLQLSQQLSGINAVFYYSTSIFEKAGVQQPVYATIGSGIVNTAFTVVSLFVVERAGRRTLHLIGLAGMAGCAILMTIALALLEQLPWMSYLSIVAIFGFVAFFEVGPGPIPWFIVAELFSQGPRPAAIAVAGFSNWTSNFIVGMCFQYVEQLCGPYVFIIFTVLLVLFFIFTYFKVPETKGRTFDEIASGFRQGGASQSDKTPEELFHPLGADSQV

Compound: CC(C)(C)SC1SC(SC(C)(C)C)C(OC(=O)c2ccccc2)C(OC(=O)c2ccccc2)C1OC(=O)c1ccccc1 (stereo unspecified)
- inhibition [1]: -0.52%
- inhibition [2]: -0.69%
- inhibition [3]: -0.49%

Compound: CC(=O)c1ccc(-c2ccc(C(=O)NCCCCN3CCC(c4ccc5c(c4O)CCCC5)CC3)cc2)cc1
- inhibition [1]: 3.01%
- inhibition [2]: 3.4%
- inhibition [3]: 1.3%

Compound: O=C(Nc1ccc(N2CCC(Nc3ccccn3)CC2)cc1)c1cnc(Cl)c(Cl)c1
- inhibition [1]: 18%
- inhibition [2]: 10.4%
- inhibition [3]: 4.85%

Compound: COc1ccc(Cl)cc1NC(=O)Nc1ccc2c(c1)CCN(C1CCC1)CC2
- inhibition [1]: 2.26%
- inhibition [2]: 0.44%
- inhibition [3]: 1.36%

Compound: O=C(NCCCCCN1CCC(c2c[nH]c3ccccc23)CC1)Nc1ccc(Cl)cc1Cl
- inhibition [1]: 2.57%
- inhibition [2]: 2.01%
- inhibition [3]: 2.92%

Compound: O=C(Nc1ccccc1)N(Cc1cccc(-c2ccc(CNC3CCCC3)cc2)c1)C1CCN(Cc2ccccc2)CC1
- inhibition [1]: 5.58%
- inhibition [2]: 4.72%
- inhibition [3]: 2.99%

Compound: CCn1c(-c2nonc2N)nc2c(-c3ccc(CO)o3)ncc(OCCCN)c21
- inhibition [1]: 6.54%
- inhibition [2]: 3.21%
- inhibition [3]: 5.17%

Compound: N#CCSc1nnc(-c2ccccc2)c2ccccc12
- inhibition [1]: 2.6%
- inhibition [2]: 9.44%
- inhibition [3]: -0.1%

Compound: Cc1ccc(F)cc1S(=O)(=O)Nc1ccc(CCN2CCC(N3CCCCC3)CC2)cc1
- inhibition [1]: 0.5%
- inhibition [2]: -0.31%
- inhibition [3]: 1.36%

Compound: COc1cc2c(cc1OCCN1CCC(N)CC1)N(C(=O)/C=C/c1ccccc1Cl)CC2
- inhibition [1]: 11.3%
- inhibition [2]: 10.8%
- inhibition [3]: 12.8%

Compound: CCC(CC)OC(=O)C(C)c1cccc(C(=O)c2ccccc2)c1 (stereo unspecified)
- inhibition [1]: 2.22%
- inhibition [2]: -0.21%
- inhibition [3]: 1.64%

Compound: CC(CCNc1c2ccccc2nc2ccccc12)N1CCN(C)CC1 (stereo unspecified)
- inhibition [1]: 30.8%
- inhibition [2]: 29.1%
- inhibition [3]: 20.8%
